# Source: PubChem BioAssay
# Rows were chosen to be rich in hits. Some 5.9% of all compounds tested hit in one or more screens of this group.
# GLP1R cytotox – qHTS of GLP-1 Receptor Inverse Agonists: Cytotox Screen; 0.13% of 410,000 active; HEK293 cAMP-luciferase reporter cells, luminescence, 24 h; Potency, µM (highest dose often 38.3 µM), inactives show top-dose activity change, negative = inhibition, hits mostly inhibitors;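 note: loss of luciferase light is scored as toxicity; % is set by controls: 0 for no effect and ±100 for the full control effect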
#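 Luminescence readout: signal drop marks cytotoxicity. Plated cells grew 12 h at 37 °C, 5% CO2, received 23 nL compound for 24 h, then got luciferase reagent, read after 12 min at RT.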
# GLP1R inv ag – qHTS of GLP-1 Receptor Inverse Agonists (Inhibition Mode); Glucagon-like peptide 1 receptor (Homo sapiens), P43220; HEK293 GLP-1R CRE-luciferase, luminescence, 24 h; GLP-1R form is constitutively active; 1.6% of 410,000 active; Potency, µM (doses to about 38.3 µM), inactives show at the top dose activity change, negative = inhibition, most hits filed as inhibitors; note: % is set by controls: 0 for no effect and ±100 for the full control effect; nearly all actives have a fitted effect of over 55% in size
# Target sequence (P43220 whole entry, looked up): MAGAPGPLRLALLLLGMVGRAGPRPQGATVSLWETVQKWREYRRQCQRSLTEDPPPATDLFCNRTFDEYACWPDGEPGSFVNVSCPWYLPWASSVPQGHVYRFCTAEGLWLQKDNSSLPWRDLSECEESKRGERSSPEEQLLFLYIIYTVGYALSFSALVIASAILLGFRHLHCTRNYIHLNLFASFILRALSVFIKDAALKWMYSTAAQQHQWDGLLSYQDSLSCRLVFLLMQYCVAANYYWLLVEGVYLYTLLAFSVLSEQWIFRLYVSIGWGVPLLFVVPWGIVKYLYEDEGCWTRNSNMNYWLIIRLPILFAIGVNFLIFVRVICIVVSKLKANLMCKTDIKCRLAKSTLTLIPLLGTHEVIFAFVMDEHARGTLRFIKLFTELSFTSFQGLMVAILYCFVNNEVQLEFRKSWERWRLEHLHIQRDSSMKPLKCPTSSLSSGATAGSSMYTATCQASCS
#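 qHTS in 1536-well format: reporter HEK293 cells expressing constitutive GLP-1R activity in DMEM + 10% Nu serum, 24 hr with compounds at 37 deg C, luminescence read after 12 min with detection reagent.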
# Gal4-VP16 FLuc – VP16 counterscreen qHTS for inhibitors of ROR gamma transcriptional activity; 3.5% of 310,000 active; Potency, µM (titrated, usually from 53.6 µM), without a hit: top-dose activity, negative = inhibition, hits mostly inhibitors; Drosophila S2 Gal4-VP16 UAS-luciferase, luminescence, 20 h;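 note: Gal4-VP16 expression switched on by copper sulfate through the metallothionein promoter; % is set by controls: 0 for no effect and ±100 for the full control effect; nearly all actives have a fitted effect of over 50% in size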
# GLP-1R agonist – qHTS of GLP-1 Receptor Agonists | Glucagon-like peptide 1 receptor (Homo sapiens), P43220 | HEK293 GLP-1R CRE-luciferase, luminescence, 4-6 h; cells express a hypersensitive GLP-1R form | Potency, µM (highest dose often 45.6 µM), for the others: top-dose activation, most hits filed as activators | 0.007% of 380,000 active; note: % of control where 0% means no effect
# RORg inh – qHTS for inhibitors of ROR gamma transcriptional activity; Potency, µM (doses to about 53.6 µM), without a hit: at the top dose activity change, negative = inhibition, usual class: inhibitors; Nuclear receptor ROR-gamma (Mus musculus), P51450; 5.4% of 310,000 active; AID 2551, 2010; Drosophila S2 Gal4-RORgamma UAS-luciferase reporter, 20 h; note: % is set by controls: 0 for no effect and ±100 for the full control effect; nearly all actives have a fitted effect of over 60% in size
#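 Luciferase reporter read in Schneider cells carrying Gal4-RORγ (mouse) and UAS-Photinus luciferase; cells given compound 1 h before 700 uM copper sulfate induction, then incubated 20 h at ambient temperature.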
# * = called active by the depositor; u = inconclusive; x = not tested or not shown; [ ] = remark or other dose. Calls come from the whole dose curve; as a rule, active = well fitted curve in the direction sought with a large enough effect; inconclusive = small, poorly fitted or top-dose-only effect, or another doubt; inactive = no such curve, though single readings can be large; an effect the other way counts as inactive or inconclusive. Potency is the fitted concentration of half-maximal effect.
SMILES,GLP1R cytotox,GLP1R inv ag,Gal4-VP16 FLuc,GLP-1R agonist,RORg inh
COCc1cc(C)c(C#N)c(=S)[nH]1,-23%,-15%,u,-34%,4µM*
CC1C(=O)OC2C1CC[C@@]1(C)C=CC(=O)[C@@]3(C)O[C@@]213 (stereo partly specified),x,x,16%,x,u
CC12CCC3C(CCC4(O)CC(O)CCC34C=O)C1(O)CCC2C1=CC(=O)OC1 (stereo unspecified),u,u,x,-6%,x
C=C(C)[C@]12C[C@@H](C)[C@@]34OC(Cc5ccccc5)(O[C@@H]1[C@@H]3C=C(COC(=O)Cc1cc(OC)c(O)cc1I)C[C@]1(O)C(=O)C(C)=C[C@@H]41)O2,x,x,u,x,8%
O=C(Nc1ccc(Cl)c(C(F)(F)F)c1)NC1CC2CCCC(C1)N2C1CC1 (stereo unspecified),u,3.2µM*,x,-10%,x
O=C(c1cccc(Cl)c1)C1CCCN(Cc2cccc3cnccc23)C1 (stereo unspecified),12%,u,-28%,21%,7.1µM*
CN(CC(=O)O)C(=O)[C@H](Cc1ccccc1)NC(=O)[C@@H](CCCN=C(N)N)NC(=O)[C@@H](N)Cc1ccc(O)cc1,x,x,-6%,x,23%
CCC(C)n1c(O)c(C=NCCc2ccccc2)c(=O)[nH]c1=S (stereo unspecified),-3%,u,u,8%,10µM*
Cn1cc(C=C2C(=O)NC(=O)NC2=O)c2ccccc21,5%,66%,-5%,6%,1%
NC(=S)NN=C(c1ccc(Br)cc1)C1CC1,2.5µM*,4µM*,x,-9%,x
Cn1c(NN=O)nc2ccccc21,u,4.5µM*,u,13%,0.035µM*
Cc1c(O)c(O)cc2c1CC=C1[C@]3(C)CC[C@]4(C)CC[C@@](C)(C(=O)O)CC4[C@]3(C)CC[C@]12C (stereo partly specified),x,x,13µM*,x,u
CCC1(O)C(=O)OCc2c1cc1n(c2=O)Cc2cc3c(N)cccc3nc2-1 (stereo unspecified),-47%,-72%,x,-15%,x
O=C1C(I)=CC(=C(c2cc(I)c(O)c(I)c2)c2ccccc2C(=O)O)C=C1I,x,x,4%,-1%,-8%
N#CCc1ccccc1,x,x,-4%,x,4%
CCOC(=O)CBr,x,x,-15%,x,-45%
CCN(CC)CC(O)c1ccc(C2CCCC2)cc1 (stereo unspecified),10%,7.1µM*,-5%,-1%,-18%
COc1c(C(C)(C)C)cc([N+](=O)[O-])c(C)c1[N+](=O)[O-],x,x,9%,x,7%
C=CCN1C[C@H](C)N([C@H](c2ccc(C(=O)N(CC)CC)cc2)c2cccc(O)c2)C[C@H]1C,x,x,-11%,x,14%
COc1cc(C2SCC(=O)Nc3c2c(C)nn3-c2ccccc2)cc(OC)c1OC (stereo unspecified),-24%,4%,16%,5%,-7%
C=C(C)C1Cc2c(ccc3c(=O)c4c(oc23)COc2cc(OC)c(OC)cc2-4)O1 (stereo unspecified),x,x,-2%,x,6%
COC1=CC(=O)OC(CCc2ccccc2)C1 (stereo unspecified),x,x,-1%,x,14%
C=CC(=C)C,x,x,-8%,x,25%
N#CSCC(=O)N1c2ccccc2CCc2ccccc21,-13%,u,u,-47%,11µM*
O=[N+]([O-])c1cc(Cl)c(Cl)c(Cl)c1,x,x,-1%,x,-6%
SMILES,GLP1R cytotox,GLP1R inv ag,Gal4-VP16 FLuc,GLP-1R agonist,RORg inh
c1ccc(CCc2ccc3n2Cc2cnnn2-c2ccccc2-3)cc1,-1%,11µM*,x,1%,x
CC(C)Sc1nnc([C@@H](N)Cc2ccccc2)o1,-25%,-10%,11µM*,14%,-57%
O=C(Nc1ccc([N+](=O)[O-])cc1)Nc1ccc(OC(F)F)c(Cl)c1,u,3.5µM*,13µM*,-8%,u
N#CC1=C(N)C2=CCCC[C@H]2[C@H](c2ccccc2)C1(C#N)C#N,85%,4.5µM*,-8%,-38%,-32%
O=C(CCC(=O)N1C[C@H]2C[C@@H](C1)c1cccc(=O)n1C2)NCc1cccc(C(F)(F)F)c1,0%,-20%,-2%,-4%,6%
CN1C2CCC1CC(OC(c1ccccc1)c1ccccc1)C2 (stereo unspecified),u,u,-12%,2%,u
C[n+]1c(-c2ccccc2)c2cc(N)ccc2c2ccc(N)cc21,u,1.8µM*,13µM*,-3%,u
CC(C)c1ccc(-n2c(O)c(/C=N/NC(=O)c3ccncc3)c(=O)[nH]c2=O)cc1,7%,-5%,-1%,-13%,22%
CC(Cc1ccccc1Sc1ccccc1O)N(C)C (stereo unspecified),6%,7.9µM*,-5%,-15%,28%
O=C1C=C2C(=CCOC2O)O1 (stereo unspecified),x,x,0.89µM*,x,1.1µM*
O=C(NC(=S)N1CC1)c1ccccc1,3%,18%,x,4%,x
CN1[C@@H]2CC[C@H]1CC(OC1c3ccccc3CCc3ccccc31)C2 (stereo partly specified),u,2µM*,8%[17 µM],-1%,14%[16.9 µM]
CCCCCCCCCCOC(=O)Cn1c(COc2ccccc2C)[n+](C)c2ccccc21,u,u,16µM*,-2%,u
O=C(CCCN1C(=O)/C(=C\c2ccccc2)SC1=S)N1CCOCC1,u,u,x,-11%,x
CC(C)(C)c1ccc(C(=O)NC(=S)Nn2cnnc2)cc1,-1%,11%,u,-12%,14µM*
Cn1ncnc2c(=O)n(C)c(=O)nc1-2,u,u,0.63µM*,-10%,0.04µM*
CCC(C)n1c(O)c(/C=N/Nc2ccccc2)c(=O)[nH]c1=S (stereo unspecified),-23%,u,6.3µM*,-2%,14µM*
CC(=O)OC1C[C@@]2(C)C(c3ccoc3)C[C@H]3O[C@@]32[C@@]2(C)C(=O)C(O)=C3C(C)(C)C(=O)C=C[C@]3(C)C12 (stereo partly specified),x,x,3.2µM*,x,3.2µM*
